Results on 93 molecules are retold here after PubChem BioAssay AID504408 (Broad Institute, 2011).

Screen size: about 300,000 compounds; about 5,200 (1.7%) were called active. The sample holds actives, similar compounds and a random draw of the others, so the mix is not that of the screen. Values without a mark were called inactive.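 The calls were made as follows: active = mean replicate activation of at least 50% with a set share of replicates each reaching 50%; inconclusive = only one of those two conditions met; inactive = mean below 50% and too few replicates reaching it.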

The nature of the assay: HSF-1 activators, primary screen, NIH3T3-HGL cells, MG132 stress, luminescence, single point (AID 504408).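 Also: 0% = median of the neutral control wells and 100% = twice that signal.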 Conditions: NIH3T3-HGL HSF-1 luciferase reporter, MG132, 8 h; at 9 µM; hits give high values; 100% = twice DMSO control signal. Background: In a reporter assay the amount or activity of a reporter protein is the signal.
Take `Cc1cc2nc3n(c2cc1C)CC1CC(C(=O)NCCC(C)C)N(C)C31` (stereo not drawn): the activation was 11.4%.

`COc1ccc(C(=O)Nc2cccc(NC(=O)c3ccc(OC)cc3OC)n2)c(OC)c1`: the activation was -34.1%.

In the case of `COc1cccc(N2CC(C(=O)NCc3n[nH]c(=O)c4ccccc34)CC2=O)c1` (stereo not drawn), the activation is 8.81%.

Consider `COc1ccc(-c2cc(C(=O)Nc3ccccc3O)c3ccccc3n2)cc1`, for which the activation is 65.5% (active).

`Cc1cc(C)c2c(NC(=O)C3CC3)nn(C)c2n1`: the activation was 56.3% (active).

With `CC(C)(C)c1ccc(C(=O)NCc2ccco2)cc1`, the activation is -17.1%.

Turning to `O=C(Nc1ccc2nc3n(c(=O)c2c1)CCCC3)c1ccc(Cl)nc1`, the activation is 3.58%.

Regarding `O=C(NCC(c1ccco1)N1CCc2ccccc2C1)c1ccccc1Cl` (stereo not drawn), the activation is 6.39%.

In the case of `CCN(c1cccc(C)c1)S(=O)(=O)c1ccc(-c2coc(C)n2)cc1`, the activation is -1.05%.

With `Cc1ccc(S(=O)(=O)N(C)C)cc1NC(=O)COC(=O)C1COc2ccccc2O1` (stereo not drawn), the activation was -5.78%.

As for `O=C(c1ccc(F)cc1)N1CCC(C(=O)N2CCN(S(=O)(=O)c3ccccc3Br)CC2)CC1`, the activation is -3.27%.

On to `Cc1ccc(CSCC(=O)N(C)CC(=O)Nc2cccc(F)c2)cc1`, for which the activation was 4.88%.

`O=C(NNC(=S)Nc1ccc(Br)cc1Cl)c1ccco1`: the activation is 59% (active).

Consider `Cc1ccc(-c2cc(C(=O)N/N=C/C=C/c3ccco3)c3ccccc3n2)cc1C`, for which the activation was -41.2%.

With `Cc1cc(/C=N/Nc2ccc([N+](=O)[O-])cn2)c(C)n1-c1cccc(C(=O)O)c1`, the activation is 2.82%.

Regarding `N#C/C(=C/c1cccc([N+](=O)[O-])c1)c1nnc2n1CCCCC2`, the activation was -2.78%.

In the case of `CCN(CC(=O)Nc1ccc(C)c(S(=O)(=O)N(C)C)c1)Cc1ccccc1`, the activation is 3.82%.

Consider `NC1=NC(c2ccc([N+](=O)[O-])cc2)N(c2ccc(F)cc2)C(N)=N1` (stereo not drawn), for which the activation was -0.817%.

As for `Cc1ccccc1NC(=O)COc1cccc2c1CCNC2=O`, the activation was -1.52%.

`O=C(Cc1c(O)c2ccccc2[nH]c1=O)NCc1ccccc1`: the activation was 55.5% (active).

Turning to `CC(C)(C)c1ccc(C(=O)NCCn2c(N)c(C#N)c3nc4ccccc4nc32)cc1`, the activation is 27.2%.

Consider `O=C(CSc1nc(=O)n2ccccc2n1)Nc1ccc2c(c1)OCCO2`, for which the activation is -13.2%.

Consider `CC(C)CN(C(=O)COC(=O)c1ccc(Cl)c(N)c1)c1c(N)n(Cc2ccccc2)c(=O)[nH]c1=O`, for which the activation was -19.5%.

As for `Cc1ccc(S(=O)(=O)NCCC(=O)NNC(=O)C2COc3ccccc3O2)cc1` (stereo not drawn), the activation was 5.45%.

Regarding `Clc1ccc(-c2ncc3ccccn23)c(Cl)c1`, the activation is 69.3% (active).

Turning to `CC(=O)NC(Cc1c[nH]c2ccccc12)C(=O)O` (stereo not drawn), the activation was 56% (active).

With `O=C(NCCc1ccccc1)c1ccc2c(c1)N(Cc1ccccc1)CCS2`, the activation is 82.5% (active).

Take `Cc1ccc(NC(=S)NCCc2ccc(Cl)cc2)c(C)c1`: the activation is 21.9%.

For the molecule `CCN(C(=O)CSc1nnc(-c2ccc(OC(F)F)cc2)n1N)C1CCS(=O)(=O)C1` (stereo not drawn), the activation was -15.1%.

Consider `Cc1csc(=O)n1CC(=O)OCC(=O)N(CC(C)C)c1c(N)n(Cc2ccccc2)c(=O)[nH]c1=O`, for which the activation was 1.95%.

On to `CCOC(=O)c1ccc(NC(=S)N2CCCC2)cc1`, for which the activation is 17.9%.

For `COc1cccc(CC(=O)Nc2nc(-c3ccc(OC)c(OC)c3)cs2)c1`, the activation is 3.91%.

With `O=C1CCCN1C(=O)COc1ccc([N+](=O)[O-])cc1`, the activation was -3.27%.

With `O=C(NCc1ccc2c(c1)OCO2)c1c(O)nc2sccn2c1=O`, the activation was 14.5%.

As for `CC(C)c1cc(CN2CCOCC2)cc(C(C)C)c1O`, the activation is 4.46%.

Turning to `Cn1cccc1C(=O)NNC(=O)COc1ccc(Br)cc1`, the activation was 1.2%.

On to `C/C(CCC(=O)OC[C@H]1O[C@H](C#Cc2ccccc2)C=C[C@@H]1Oc1ccc(C)cc1)=N\OC[C@@H](O)[C@H]1O[C@@H]2OC(C)(C)O[C@@H]2[C@H]1O`, for which the activation was 61.7% (active).

`O=[N+]([O-])c1cc(Br)c(O)c(/C=N/Nc2nc3ccccc3s2)c1`: the activation was 57.3% (active).

As to `CC1CCN(C2=NC(=O)/C(=C/c3ccc(O)cc3)S2)CC1`, the activation is 8.53%.

`Cc1ccc(/C=C/C(=O)Nc2ccc([N+](=O)[O-])c(NC(=O)/C=C/c3ccc(C)o3)c2)o1`: the activation was 73% (active).

On to `O=C(CCCN1C(=O)/C(=C\c2ccco2)SC1=S)Nc1cccc2ccccc12`, for which the activation is 14.2%.

`Cc1ccc(NNC(=O)c2c(F)cccc2Cl)cc1Cl`: the activation is 0.438%.

As for `COc1cccc(N2CC(NC(=O)c3ccc4ccccc4c3)CC2=O)c1` (stereo not drawn), the activation is -3.4%.

For the molecule `CC(=NCc1ccco1)C1=C(O)c2ccccc2C1=O`, the activation was 106% (active).

As to `O=C(COc1coc(CN2CCN(c3ccccc3)CC2)cc1=O)N1CCc2ccccc21`, the activation was 1.05%.

Take `CCCCn1c(N)c(N(CC(C)C)C(=O)c2cccc(S(=O)(=O)N3CC(C)OC(C)C3)c2)c(=O)[nH]c1=O` (stereo not drawn): the activation was -0.424%.

Turning to `COc1ccc(-c2cc(C(=O)n3cnc4ccccc43)c3ccccc3n2)cc1`, the activation was -1.65%.

With `C=CCOc1ccc(/C=C2/C(=O)ON=C2C)cc1OCC`, the activation is -6.38%.

On to `Nc1nonc1-n1nnc(C(=O)N/N=C/c2ccccc2O)c1CN1CCCC1`, for which the activation is 12.4%.

Consider `Cc1ccc(C(=O)NNC(=O)c2ccncc2)cc1S(=O)(=O)N1CCCCC1`, for which the activation was -9.07%.

On to `Cc1n[nH]c(=O)c2c(NC(=O)COC(=O)c3ncc(Cl)c(Cl)c3Cl)oc(C)c12`, for which the activation is -1.88%.

As to `O=C(CN1CCOCC1)Nc1cccc([N+](=O)[O-])c1`, the activation was 8.61%.

As for `O=C(Nc1cccc2ncccc12)c1ccc(-c2ccc(Cl)cc2Cl)o1`, the activation is 38.2%.

For the molecule `COc1cc2c(cc1OC)CN(C(=O)c1cc(S(=O)(=O)N3CCCCC3)ccc1Cl)CC2`, the activation is 31.4%.

In the case of `COc1ccc(C(=O)NC(C)CCc2ccccc2)c(OC)c1` (stereo not drawn), the activation is 15.4%.

Regarding `CCCCN(C1CCS(=O)(=O)C1)S(=O)(=O)c1ccc(C(C)C)cc1` (stereo not drawn), the activation is 0.442%.

On to `CCc1ccc(N(CC(=O)Nc2sc3c(c2C(=O)OC)CCCC3)S(C)(=O)=O)cc1`, for which the activation is 59.7% (active).

For the molecule `CN(C(=O)COC(=O)c1ccc(Br)o1)c1c(N)n(Cc2ccccc2)c(=O)[nH]c1=O`, the activation is 5.07%.

For the molecule `COc1ccccc1CNS(=O)(=O)c1cc2c3c(c1)CCC(=O)N3CCC2`, the activation is 14.6%.

Take `COc1ccccc1C(=O)NC(=O)COC(=O)c1ccco1`: the activation was -0.902%.

As for `Cc1cc(O)c(Sc2ccccc2)c(=O)o1`, the activation is -2.42%.

Take `O=C(COC(=O)c1ccccn1)NNC(=O)c1ccc([N+](=O)[O-])cc1`: the activation was 5.44%.

As for `Cc1cc(NC(=O)CCS(=O)(=O)c2ccc(F)cc2)no1`, the activation was -7.32%.

For the molecule `CCC(=O)Nc1ccc(C(=O)Nc2cccc(OC)c2)cc1`, the activation is 11.2%.

In the case of `CCCn1c(SCC(N)=O)nnc1C(C)C`, the activation was 1.36%.

Take `Cc1ccccc1OCC(=O)NNC(=O)c1ccc(-n2cncn2)c([N+](=O)[O-])c1`: the activation is 4.89%.

`CCOC(=O)/C=C/C(=O)OCC(=O)NC(c1ccccc1)c1ccccc1`: the activation is 177% (active).

Take `COc1ccc(S(=O)(=O)NCC(c2ccc(C)cc2)N2CCN(C)CC2)cc1OC` (stereo not drawn): the activation was 5.43%.

For the molecule `Cn1cccc1C(=O)OCC(=O)c1ccc(Br)s1`, the activation is -97.9%.

Consider `CCC(=O)/C(=C(/O)c1ccccc1)c1nc2ccccc2[nH]1`, for which the activation is 4.66%.

In the case of `Cc1ccc(-n2ncc3c(N4CCN(c5ccc(F)cc5)CC4)ncnc32)c(C)c1`, the activation is 57.9% (active).

Take `Cc1ccc(NNC(=O)c2cccs2)cc1Cl`: the activation was 69.2% (active).

On to `CCCc1cc(-c2nc(-c3ccc(C)cc3)cs2)ccn1`, for which the activation was 7.82%.

Regarding `CCOc1ccc(N=C2SC(C(=O)O)CC(=O)N2C)cc1` (stereo not drawn), the activation was -0.001%.

On to `Cc1cc(Br)ccc1NC(=O)CN(C)C(=O)CN1C(=O)NC2(CCCC2)C1=O`, for which the activation is 6.32%.

Turning to `COc1ccc(-c2csc3ncnc(N4CCN(S(=O)(=O)c5cccc(F)c5)CC4)c23)cc1`, the activation was 2.84%.

For the molecule `CCCCn1c(N)c(N(CCOC)C(=O)c2sc3ccccc3c2Cl)c(=O)[nH]c1=O`, the activation is 1.82%.

`Cc1cc(C(=O)N/N=C\C(Br)=C\c2ccccc2)c(C)o1`: the activation is 112% (active).

For the molecule `O=C(COC(=O)c1cccc(Cl)c1)Nc1ccc2[nH]c(=O)[nH]c2c1`, the activation was 9.55%.

As to `CCCCN(C(=O)CSCC(=O)Nc1ccc(OC)cc1)c1c(N)n(CCC)c(=O)[nH]c1=O`, the activation is -4.27%.

On to `COc1ccc(NS(=O)(=O)c2ccc(NC(=S)NC(=O)/C=C/c3ccc(C)cc3)cc2)nn1`, for which the activation is -3.51%.

Take `CC1CCN(C(=O)c2cccc(S(=O)(=O)N3CCCc4ccccc43)c2)CC1`: the activation was 9.01%.

`Cc1cc(NC(=O)C(C)SCC(=O)Nc2ccccc2N2CCCCC2)no1` (stereo not drawn): the activation was 10.3%.

Regarding `Nc1scc(-c2ccncc2)c1Cl`, the activation was 11.5%.

In the case of `O=C(NCCc1c[nH]c2ccccc12)c1cc2ccccc2oc1=O`, the activation was 62.1% (active).

Consider `CCC(=O)NC(=S)Nc1ccc(NC(=O)c2ccco2)c(Cl)c1`, for which the activation was 7.81%.

For the molecule `O=C(NCCSc1ncc(-c2ccccc2)[nH]1)c1ccco1`, the activation is 10.6%.

Turning to `C=CS(=O)c1sc(Cl)c(N2CCOCC2)c1[N+](=O)[O-]` (stereo not drawn), the activation is 103% (active).

On to `CC(Oc1ccc(F)cc1)C(=O)Nc1cc(S(=O)(=O)N2CCOCC2)ccc1N1CCN(C)CC1` (stereo not drawn), for which the activation was -1.39%.

For the molecule `CC1(C)CCSC(/C=C/c2ccccc2)=N1`, the activation is 172% (active).

On to `COc1ccc(-c2c3c(=O)n(C)c(=O)n(C)c3cn2NC(C)=O)cc1`, for which the activation is -5.15%.

For the molecule `CCNc1nc(NCC)nc(N/N=C/c2ccc(O)c(OC)c2)n1`, the activation was -8.51%.

With `CN(Cc1c(F)cccc1Cl)C(=O)CNC(=O)c1ccc2c(c1)OCO2`, the activation was -4.62%.
